Measured values: PubChem BioAssay AID1645883 (National Center for Advancing Translational Sciences (NCATS), 2021)
Where “and” joins values, the source holds several entries; their conditions need not be identical. Equal values may be shown once. Hit rate of the full screen: of about 16,000 compounds, about 160 (1%) were called active. Not shown: some 8% with an inconclusive outcome. The list comes from a sample in which actives are over-represented; it also holds similar structures and randomly drawn compounds. Unmarked numbers belong to inactive results. The call rests on the fitted dose curve; in most records, active means well fitted activation curve with a large enough effect; inconclusive means small, poorly fitted or top-dose-only effect; inactive means no such curve, though single readings can be large or run the other way.

Target: Rap guanine nucleotide exchange factor 3 (Homo sapiens) (UniProt O95398)
Test: Validation qHTS for agonist of cAMP-regulated guanine nucleotide exchange factor 3 (EPAC1); further: nearly all actives have a fitted effect of over 70% in size
Details: EPAC1 Rap1b BODIPY-GDP exchange, fluorescence; max response: hits give high values, percent of cAMP control response
Source text: Assay Provider (PI): Xiaodong Cheng Ph.D.
The University of Texas Medical Branch, […], TX
In multi-cellular eukaryotic organisms, the effects of cAMP are transduced by two ubiquitously-expressed intracellular cAMP receptors, the classic protein kinase A/cAMP-dependent protein kinase (PKA/cAPK) and the more recently discovered exchange protein directly activated by cAMP/cAMP-regulated guanine nucleotide exchange factor (EPAC/cAMP-GEF). Both PKA and EPAC are ubiquitously expressed in all tissues, and an increase in intracellular cAMP levels will lead to the activation of both PKA and EPAC. Therefore, careful dissections of the individual role and relative contribution of EPAC and PKA within the overall cAMP signaling in various model systems are critical for further elucidating the mechanism of cAMP signaling. To date no EPAC-specific antagonists and agonist, as well as isoform-specific agonists have been reported, and developing EPAC-specific pharmacological probes to determine the physiological functions that EPAC play in the overall cAMP-mediated signaling remains a major challenge within the research field. Furthermore, identified regulators of EPAC may lead to new mechanism-based therapeutic strategies specifically targeting the EPAC / cAMP-signaling components as EPAC has been implicated to play important roles in major human pathological conditions such as diabetes, heart disease, and cancer.
This qHTS will be used to screen the Molecular Libraries Small Molecule Repository (MLSMR) as a concentration-titration series using the NCGC unique quantitative screening (qHTS) platform to find activators for EPAC1. In addition, this assay will also be used as a counterscreen for the EPAC2 qHTS. This fluorescent based assay is developed and validated for EPAC1 that measures exchange using EPAC effector Rap1 complex with BODIPY-GDP, a GDP analog with a tethered fluorophores. Activators are identified by monitoring the change in fluorescence signal as the exchanged free BODIPY-GDP has a reduced fluorescence compared to Rap1-bound BODIPY-GDP. Increase in signal (activation) is the desired outcome for the EPAC1 agonist while no activity in this assay is desired for the EPAC2 agonist counterscreen.
[1] de Rooij, J., Zwartkruis, F. J., Verheijen, M. H., Cool, R. H., Nijman, S. M., Wittinghofer, A., and Bos, J.L. (1998) Nature 396, 474-477.
Briefly, three uL of reagents (100 nM EPAC1, 250 nM RAP1B-BODIPY-GDP, 50 uM GDP) were dispensed into a 1536-well Greiner black solid-bottom medium binding assay plate. Controls and test compounds (23 nL) were transferred to the plate via a Kalypsys pin tool equipped with a 1536-pin array. The plates were centrifuged at 1,000 rpm for 15 seconds followed by 5 minute incubation at room temperature. The assay plates were read at 5 minute intervals for 30 minutes in the ViewLux plate reader using 480nm excitation and 540nm emission filters. The results were normalized to the agonist positive control of 6.5 mM cAMP.
On the % scale 0 is the no-effect control and ±100 the full control effect; potency means the concentration at half of the fitted maximal effect.

Chain of Rap guanine nucleotide exchange factor 3 (Homo sapiens) (O95398 whole entry, looked up): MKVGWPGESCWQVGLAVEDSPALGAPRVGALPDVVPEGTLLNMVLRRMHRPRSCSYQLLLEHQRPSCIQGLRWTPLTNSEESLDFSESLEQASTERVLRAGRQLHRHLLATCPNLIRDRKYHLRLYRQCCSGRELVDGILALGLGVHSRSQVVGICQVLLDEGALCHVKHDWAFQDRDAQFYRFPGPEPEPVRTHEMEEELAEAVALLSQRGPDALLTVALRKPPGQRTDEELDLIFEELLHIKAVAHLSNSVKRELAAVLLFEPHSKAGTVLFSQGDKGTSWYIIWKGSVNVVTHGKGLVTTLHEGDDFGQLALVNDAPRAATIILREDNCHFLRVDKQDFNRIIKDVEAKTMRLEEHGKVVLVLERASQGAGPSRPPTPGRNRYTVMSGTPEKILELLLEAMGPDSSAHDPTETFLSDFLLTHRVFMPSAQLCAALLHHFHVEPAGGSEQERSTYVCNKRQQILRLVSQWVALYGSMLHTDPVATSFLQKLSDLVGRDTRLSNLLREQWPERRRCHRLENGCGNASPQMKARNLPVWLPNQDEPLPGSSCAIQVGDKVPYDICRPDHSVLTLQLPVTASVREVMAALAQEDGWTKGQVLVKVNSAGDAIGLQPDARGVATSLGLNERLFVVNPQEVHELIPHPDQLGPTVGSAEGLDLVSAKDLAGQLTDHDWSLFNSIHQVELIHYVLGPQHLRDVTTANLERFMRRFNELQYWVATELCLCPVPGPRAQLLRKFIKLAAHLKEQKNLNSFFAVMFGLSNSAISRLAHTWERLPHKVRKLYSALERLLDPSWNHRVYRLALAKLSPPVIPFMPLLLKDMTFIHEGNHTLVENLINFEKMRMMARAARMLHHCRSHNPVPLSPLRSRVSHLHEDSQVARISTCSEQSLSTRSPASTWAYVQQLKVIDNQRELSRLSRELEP

| SMILES | max response | Potency |
| --- | --- | --- |
| O=C(C[n+]1ccncc1)c1ccc2c(c1)CCCC2 | -14.9% |  |
| Oc1ccc(Cl)c2c1CCC2 | -17.9% |  |
| O=C(NCCN1CCOCC1)c1cnn(-c2nccc(-c3cccs3)n2)c1C1CC1 | -10.9% |  |
| O=C1OC(C(O)CO)C(O)=C1O (centres undefined) | 21.1% |  |
| C=C1C(=O)C23C(O)C1CCC2[C@]12COC3(O)C(O)C1C(C)(C)CC[C@H]2O (some centres undefined) | -116% |  |
| COc1ccc(-n2c(=O)c(C)nc3cnc(N4CCOCC4)nc32)cc1 | -14.8% |  |
| CN(C)c1ccc(/C=C/C=C/c2ccnc3ccccc23)cc1 |  | 112 µM (active) |
| NC(=O)c1sc(-c2ccsc2)cc1N | -9.78% |  |
| CN(C)C(=O)[C@@H]1C[C@@H](Sc2nc3ccccc3[nH]2)CN1Cc1ccc(Cl)cc1 | 0.834% |  |
| CC(C)(C)NCC(O)COc1cccc2[nH]c(=O)[nH]c12 (centres undefined) | -8.93% and -6.11% |  |
| CN(Cc1cccc2ncccc12)C(=O)c1cnn(-c2nccc(-c3ccccc3F)n2)c1C1CC1 | -28.3% |  |
| CC(N)=NCc1cccc(CN)c1 | 8.83% and -11.8% |  |
| O=c1c(-c2ccc(F)c(F)c2)nc2cncnc2n1-c1ccccc1 | -25.2% |  |
| COc1ccc(-c2nc3cnc(OC)nc3n(Cc3ccc(F)cc3)c2=O)cc1 | -45.5% |  |
| O=C(C[n+]1cc(Br)cc2ccccc21)c1ccc(F)cc1 | 6.56% |  |
| CC(C)NC(=O)N1CCC2(CC1)CCN(C(=O)c1cccn1C)CC2 | -49.6% |  |
| C=C1CC[C@H](O)CC1=C/C=C1\CCC[C@]2(C)[C@@H]([C@H](C)/C=C/[C@H](C)C(C)C)CC[C@@H]12 | -127% |  |
| C#CCCCCCCCCCCCCCCCC(=O)O | -16.8% and -0.644% |  |
| CN1CCC2(CC1)CCN(S(=O)(=O)c1ccccc1)CC2 | 2.56% |  |
| COc1ccc(CCNc2ncnc3sc(C(=O)N4CCCC4)c(C)c23)cc1OC | -3.63% |  |
| O=C(c1cc2ccccc2o1)N1CCN(Cc2ccccc2)CC1 | -2.2% |  |
| Oc1ccc2c(c1)OCC1c3cc4c(cc3OC21)OCO4 (centres undefined) | 5.11% |  |
| COc1ccc(Oc2ncc3nc(-c4ccc(F)cc4)c(=O)n(C)c3n2)cc1 | -48.7% |  |
| CC(=O)Oc1c2c(c3c(c1CC=C(C)C)O[C@@]14C(=CC5CC1C(C)(C)OC4(C/C=C(\C)C(=O)O)C5=O)C3=O)OC(C)(CCC=C(C)C)C=C2 (some centres undefined) | -112% |  |
| CCCCC[C@H]1CN(C2CCCCC2)C(=O)[C@@H]1CC(=O)NCc1ccc(OC)cc1 | -76.4% |  |

| SMILES | max response | Potency |
| --- | --- | --- |
| COc1ccc(CNc2ncncc2-c2ccccc2OC)c(OC)c1 | -21.3% |  |
| Fc1cccc(/C=N\N=C/c2cccc(F)c2)c1 | -1.27% |  |
| CC1=C(/C=C/C(C)=C/C=C/C(C)=C/C=C/C=C(C)/C=C/C=C(C)/C=C/C2=C(C)CCCC2(C)C)C(C)(C)CCC1 | -9% |  |
| CC(=O)OC1CCC2(O)CC1(C)CCC1C2CC1(C)C (centres undefined) | -18.2% |  |
| O=C(Nc1ccccc1)N[C@H]1C[C@H](C(=O)O)Nc2cc(Cl)cc(Cl)c21 | 1.49% |  |
| Cc1c(C(=O)NCC2CCCN(C)C2)cnn1-c1nccc(-c2ccco2)n1 (centres undefined) | -6.37% |  |
| C=C1C(=CC=C2CCC[C@@]3(C)[C@@H]2CC[C@H]3[C@H](C)CCCC(C)C)C[C@@H](O)C[C@@H]1O | -125% |  |
| Cc1cc[n+](C2CCCCC2)cc1 | -16.9% |  |
| CCN(Cc1ccncc1)C(=O)[C@@H](CO)c1ccccc1 | 7.04% |  |
| O=C(c1cc(C(F)(F)F)cc(C(F)(F)F)c1)N1CCC2(CC1)CN(c1ccncc1)C2 | 12.3% |  |
| O=C(c1cnccn1)N1CCC2(CCN(Cc3cc(C(F)(F)F)cc(C(F)(F)F)c3)CC2)CC1 | -66.3% |  |
| O=C(CCN1Cc2ccccc2OC(c2ccccc2)C1)N[C@@H]1CS(=O)(=O)C[C@H]1O (some centres undefined) | 0.897% |  |
| c1ccc2nc(C3=NCCN3)cnc2c1 | 0.273% |  |
| COCCn1c(=O)c(-c2cc(F)cc(F)c2)nc2cncnc21 | -6.52% |  |
| O=C(c1csnn1)N1CCC2(CC1)CN(c1ncccn1)C2 | 26.8% |  |
| CCOC(=O)C[C@H]1c2ccc(C(F)(F)F)cc2S(=O)(=O)N1c1ccccc1 | -85% |  |
| c1ccc2c(Nc3ccncc3)nc(-c3ccc4c(c3)OCO4)nc2c1 | 10.9% |  |
| CN(C)c1ccc(CN2CCOc3ccc(CN4CCC(O)(c5cccnc5)CC4)cc3C2)cc1 | -6.57% |  |
| CN(C)c1ccc(/C=c2\[nH]c(=O)/c(=C/c3ccc(N(C)C)cc3)[nH]c2=O)cc1 | 8.62% |  |
| Cc1cc(C(=O)NCC2Cc3cccc(-c4cncnc4)c3O2)c(C)o1 (centres undefined) | 3.15% |  |
| COc1cc(=O)n2c(c1C(=O)N(C)Cc1nccs1)CCN(Cc1ccc(Cl)cc1)CC2 | -7.19% |  |
| O=c1cnc2cnc(Nc3ccccc3)nc2n1Cc1ccc(F)cc1 | -19.3% |  |
| COc1ccc(CNc2ncncc2-c2ccccc2C)c(OC)c1 | -35% |  |
| O=C(c1cc(C(F)(F)F)cc(C(F)(F)F)c1)N1CCC[C@@]2(CCN(c3ccccn3)C2)C1 | -122% |  |
